# Assay results published in article PMC4336329 (PLoS ONE, 2015).
# Hit rate of the full screen: of about 310,000 compounds, about 14,000 (4.5%) showed an effect of 50% or more. The effect is printed as a negative number. This is one part of a sample in which strong results are shown more often than they occur.
# Target: human ether-à-go-go-related gene (hERG) potassium channel (human, UniProt Q12809)
# Test: primary screen, population patch clamp on CHO cells stably expressing hERG; higher = less effect of the substance
# 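Further: peak tail current of the secondary pulse compared with the same well before compound.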
# Chain of human ether-à-go-go-related gene (hERG) potassium channel (Q12809 whole entry, looked up): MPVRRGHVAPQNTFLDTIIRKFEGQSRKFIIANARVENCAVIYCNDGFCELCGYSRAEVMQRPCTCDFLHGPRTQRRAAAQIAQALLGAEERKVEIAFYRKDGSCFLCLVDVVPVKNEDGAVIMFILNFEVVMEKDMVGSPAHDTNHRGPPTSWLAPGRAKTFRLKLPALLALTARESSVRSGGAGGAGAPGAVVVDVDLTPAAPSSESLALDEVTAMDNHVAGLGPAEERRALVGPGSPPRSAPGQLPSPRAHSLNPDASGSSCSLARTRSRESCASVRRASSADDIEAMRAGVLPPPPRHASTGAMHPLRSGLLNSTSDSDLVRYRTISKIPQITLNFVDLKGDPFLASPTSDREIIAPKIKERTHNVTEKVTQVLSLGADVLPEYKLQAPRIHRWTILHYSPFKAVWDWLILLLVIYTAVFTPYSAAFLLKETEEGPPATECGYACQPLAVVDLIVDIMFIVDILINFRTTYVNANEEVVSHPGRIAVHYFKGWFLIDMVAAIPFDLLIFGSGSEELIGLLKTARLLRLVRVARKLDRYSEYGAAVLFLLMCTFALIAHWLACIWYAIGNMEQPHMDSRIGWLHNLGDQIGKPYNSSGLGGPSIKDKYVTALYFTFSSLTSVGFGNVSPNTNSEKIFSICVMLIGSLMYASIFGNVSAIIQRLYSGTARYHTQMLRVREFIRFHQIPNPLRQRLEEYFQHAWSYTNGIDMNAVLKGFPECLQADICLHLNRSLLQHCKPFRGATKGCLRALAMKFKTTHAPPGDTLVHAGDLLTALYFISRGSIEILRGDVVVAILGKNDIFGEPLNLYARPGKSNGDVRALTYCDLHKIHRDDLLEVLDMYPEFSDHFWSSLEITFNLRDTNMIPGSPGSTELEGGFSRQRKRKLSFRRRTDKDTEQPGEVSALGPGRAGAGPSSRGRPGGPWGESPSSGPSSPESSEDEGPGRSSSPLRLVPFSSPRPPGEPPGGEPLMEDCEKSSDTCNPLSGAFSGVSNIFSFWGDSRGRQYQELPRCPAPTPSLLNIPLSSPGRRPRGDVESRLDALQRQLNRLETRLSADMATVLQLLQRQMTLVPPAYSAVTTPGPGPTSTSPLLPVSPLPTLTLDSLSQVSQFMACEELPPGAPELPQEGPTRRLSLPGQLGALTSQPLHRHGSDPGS
row,Compound,"hERG current change (%, negative = inhibition) at 10uM [%]"
1,C=CCc1cc(C=O)cc(OCC)c1OCc1ccc(Cl)cc1,31.4
2,CCOc1ccc(C(C(=O)NC2CCCC2)N(C(=O)c2snc(C(N)=O)c2N)C2CCCC2)cc1 (stereo not shown),-51.1
3,O=C(CSc1ccccc1)N(c1ccc(Br)cc1)c1nccs1,10.8
4,CCOC(=O)c1[nH]c(C)c(C(=O)OCCN2C(=O)c3ccccc3C2=O)c1C,-1.16
5,COc1cc(OC)cc(C(=O)N[C@H](C(=O)Nc2cc(C)cc(C)c2)C(C)C)c1,-54.7
6,Cc1ccc(N(CC(O)COCc2ccco2)S(=O)(=O)c2ccc(C)cc2)cc1 (stereo not shown),-11.1
7,CCc1ccc(NC(=O)C(=O)NCCN2CCN(Cc3ccc([N+](=O)[O-])cc3)CC2)cc1,-72.5
8,CC(C)CC(=O)N1CCN(Cc2ccc3c(c2)OCO3)CC1,0.479
9,O=C(c1cc(-c2ccc(Cl)cc2)n(-c2ccc(Cl)cc2)n1)N1CCOCC1,-80.8
10,CCOCc1cc(CN2CCC(CCC(=O)NC3CC3)CC2)ccc1OC,-62.1
11,O=C(Nc1ccc(Br)cc1)Nc1ccccc1Cl,19.7
12,O=C(Nc1nc2ccccc2[nH]1)c1ccc(Cl)c(S(=O)(=O)N2CCCC2)c1,-9.28
13,CCCN1C2CCCC1CC(NC(=O)c1ccccc1F)C2 (stereo not shown),-21.7
14,CCOC(=O)N1CCC(NC(=O)c2ccc(CS(=O)(=O)c3ccc(OC)cc3)o2)CC1,-33.4
15,O=c1c2[nH]c3ccccc3c2ncn1CCN1CCOCC1,4.87
16,Cc1ccc2c(c1)nnn2C1CCN(S(=O)(=O)c2cccc(S(=O)(=O)N(C)C)c2)CC1,-16.7
17,CCCCOC(=O)c1ccc(NC(=O)c2ocnc2C)cc1,-8.8
18,CCn1c(SCC(=O)c2c[nH]c3ccccc23)nc2cc(S(=O)(=O)N3CCOCC3)ccc21,9.49
19,CCn1ccnc1CN1CCCC(C(=O)c2cc(Cl)ccc2OC)C1 (stereo not shown),-73.3
20,CC1(CCC(=O)N2CCCC(N3CCN(c4ccc(F)cc4)CC3)C2)CC1 (stereo not shown),-64.7
21,CC[n+]1cccc(-c2nc3ccccc3s2)c1.[I-],-0.683
22,C=CCn1c(SCc2ccc([N+](=O)[O-])cc2)nnc1C(C)NC(=O)c1ccccc1 (stereo not shown),-54.5
23,CC1(C)CC(OC(=O)c2ccccc2)CC(C)(C)N1,9.14
24,Cc1ccc(S(=O)(=O)N(C)C)cc1NC(=O)C(C)N(C)Cc1sccc1C (stereo not shown),-16.1
25,CN(/N=C/Cc1nnnn1-c1ccc(Cl)cc1)c1ccccc1,-7.54

row,Compound,"hERG current change (%, negative = inhibition) at 10uM [%]"
1,O=C(CSc1nc2c(c(=O)n1-c1ccc(Cl)cc1)SCC2)NCc1ccco1,-19.4
2,COc1ccc(NC(=S)N(C(C)C)C2CCN(C(C)C)CC2)cc1Cl,0.307
3,O=C(COC(=O)c1ccccc1[N+](=O)[O-])NNC(=O)c1cccs1,-15.7
4,Cc1ccccc1CN1C(=O)c2ccccc2Sc2ccc(C(=O)NCCN3CCOCC3)cc21,-69.6
5,CC(=O)Nc1cccc(NC(=O)CSc2ccc(-c3cccnc3)nn2)c1,7.43
6,O=C(O)C1=C[C@H](c2ccc(F)cc2)C[C@H](OCc2ccc(CO)cc2)O1,4.49
7,CCOc1ccc(CNCCN2CCCC2)cc1.O=C(O)C(=O)O,-63.9
8,CN(C)CCCN(C(=O)C1COc2ccccc2O1)c1nc2ccc(F)cc2s1.Cl (stereo not shown),-75.4
9,CCCn1c(-c2cc(OC)c(OC)c(OC)c2)nc2nc3ccccc3nc21,-37.5
10,OCCC1CN(Cc2cc(F)ccc2-n2cccn2)CCN1Cc1ccc(F)cc1 (stereo not shown),-62.5
11,O=C(c1ccco1)N1CCN(S(=O)(=O)c2ccc(Cl)cc2)CC1,2.47
12,COc1ccc2cc3cc(C(=O)NCCCN4CCc5ccccc5C4)sc3nc2c1,-32.7
13,COc1ccc(C(=O)N2CCCC(c3nc(-c4ccc(C)o4)no3)C2)cc1OC (stereo not shown),-8.29
14,CN(C)CCN(C(=O)c1ccc2c(c1)CCCC2)c1nc2c(F)cccc2s1.Cl,-14.6
15,CN1C(=O)/C(=N\OC(=O)c2ccccc2Cl)c2ccccc21,-42.8
16,CCCCN(C(=O)Nc1ccc(Cl)cc1)C1CCN(C(C)=O)CC1,-46
17,O=C(CSc1nnc(-c2cccnc2)n1-c1ccccc1)NCc1ccc2c(c1)OCO2,-69
18,COc1ccc(NC(=O)OCC(C)C)cc1OC,15.9
19,Cc1cc(/C=C2/C(=O)N(C)C(=S)N2C)c(C)n1C1CC1,4.03
20,Br.N#Cc1ccc(OCC(=O)NN2Cc3ccccc3C2=N)cc1,4.14
21,CCOc1ccc(/C=N/NC(=S)NC2CC3CC2C2C=CCC32)cc1 (stereo not shown),6.33
22,CCN(C(=O)CSc1nc2ccccc2c(=O)n1C(C)COC)C1CCS(=O)(=O)C1 (stereo not shown),-22.8
23,Cc1cc2c(cc1C)N(Cc1ccccc1)C1=NCCCN12.Cl,-72.3
24,CCC(=O)N1N=C(c2ccc(Cl)cc2)CC1c1ccco1 (stereo not shown),0.74
25,Cc1nnc2ccc(-c3cccc(NC(=O)c4ccc(Br)o4)c3)nn12,-75.8

row,Compound,"hERG current change (%, negative = inhibition) at 10uM [%]"
1,CCOC(=O)c1c(C)[nH]c(C)c1S(=O)(=O)NCC1CCN(Cc2cccc(Cl)c2)CC1,-20.5
2,COC(=O)C1=C(C)OC(N)=C(C#N)C1c1cc2cccc(C)c2nc1Cl (stereo not shown),-5.39
3,CCOc1ccc(-c2cc(C(=O)NCCCn3ccnc3)c3ccccc3n2)cc1,-16
4,COc1ccc([N+](=O)[O-])cc1NC(=O)C1(c2ccc(OC)c(OC)c2)CCOCC1,-14.4
5,Clc1nccnc1N/N=C/c1ccc(Br)cc1,-50.3
6,N#C/C(=C\c1ccc(N2CCCCC2)o1)C(N)=O,7.71
7,Cc1c(C(=O)N(Cc2ccco2)Cc2cccs2)oc2ccccc12,-34.2
8,COc1ccc2[nH]cc(C(O)CN3CCN(c4ccccc4F)CC3)c2c1 (stereo not shown),-22
9,Cc1cc(C)cc(OCC(=O)Nc2ccc(N3CCCC3)cc2)c1,11.9
10,O=C(Nc1ccnn1C1CCN(C/C=C/c2ccc(F)cc2)CC1)C1CCCC1,-76.2
11,COc1cccc(CNc2nc(SC)ncc2CO)c1,14.5
12,CCc1noc(C)c1C(=O)OC(C)C(=O)NCc1ccc(OC)cc1 (stereo not shown),-15.3
13,CCNC(=O)COc1ccc(S(=O)(=O)Nc2ccccc2)cc1,-1.85
14,N=C1C(c2ccc(Br)cc2)=C(O)C2CCc3ccccc3N12 (stereo not shown),-30.5
15,COc1ccc(CCNCC(O)COc2c(C)cccc2C)cc1OC.O=C(O)C(=O)O (stereo not shown),6.84
16,Cc1cccc(N2CN=C3SCC(=O)N3C2)c1,0.175
17,O=[N+]([O-])c1cccn2cc(-c3ccc(Br)cc3)nc12,-2.94
18,Cn1c(CCNC(=O)c2ccco2)nc2cc(NS(=O)(=O)c3ccc(Cl)cc3)ccc21,-65.2
19,CC(NCC(O)COCCC12CC3CC(CC(C3)C1)C2)c1ccccc1.Cl (stereo not shown),-53.8
20,COC(=O)[C@@H]1C[C@@]2(O)[C@H](O)[C@H](O)[C@H](O)C[C@H]2N1Cc1ccc(C(F)(F)F)cc1,13.2
21,COc1ccc(Nc2nc(NCC3CCCO3)c3ccccc3n2)c(OC)c1.Cl (stereo not shown),-71.7
22,COc1ccc(F)cc1C(=O)C1CCCN(Cc2c[nH]c3ccccc23)C1 (stereo not shown),-63.8
23,COC(=O)c1ccc(OCC2c3cc(OC)c(OC)cc3CCN2C(C)=O)cc1 (stereo not shown),8.8
24,O=C1CCC(C(=O)N2CCCCCC2)CN1CCc1ccc(Cl)cc1 (stereo not shown),-28.9
25,COc1ccc(-c2nnnn2-c2ccccc2OC)cc1,-9.02

row,Compound,"hERG current change (%, negative = inhibition) at 10uM [%]"
1,Cc1cccn2c(=O)nc(SCC(=O)N3CCCC3)nc12,-22.6
2,Cc1ccc(C(=O)NCC(=O)NCC(=O)OCC(=O)c2ccc(Br)cc2)cc1,7.3
3,CCn1c(=NC(=O)CS(=O)(=O)c2ccc(C)cc2)sc2cccc(OC)c21,-0.869
4,COC(=O)c1ccc(-c2cc(C(=O)O)c3cc4c(cc3n2)OCCO4)cc1,-0.776
5,C=CCn1c(COc2ccc(OC)cc2)nnc1SCn1nnc2ccccc2c1=O,-27.1
6,COC(=O)C1=C(C)N(Cc2ccccc2)C(=NCc2cc(OC)c(OC)c(OC)c2)N[C@H]1c1ccccc1,-27.8
7,COc1cc(OC)c(C2=NOC(C(=O)Nc3ccc4c(c3)OCO4)C2)cc1Cl (stereo not shown),10.7
8,Cc1ccc(C(C)C)c(OCCOCCN2CCNCC2)c1.O=C(O)C(=O)O,-3.95
9,COc1ccc(-c2noc(C3CCCN(C(=O)c4ccc(F)cc4)C3)n2)cc1 (stereo not shown),-35.3
10,O=C(c1ccco1)N1CCC(c2nc(-c3ccc(F)cc3)no2)CC1,-41.8
11,CN(c1ccc(OCC(=O)OCC(=O)Nc2ccc(Br)cc2)cc1)S(=O)(=O)c1cccs1,-0.388
12,COc1ccc(OC)c(-c2nc(C(=O)NC3CCN(Cc4ccccc4)CC3)cc3c2[nH]c2ccccc23)c1,-43.5
13,Cc1ccc(S(=O)(=O)Nc2ccc3c(c2)nc(CCN2CCCC2)n3C)cc1,-42.5
14,Nc1cc(C(=O)O)c(Oc2ccc(Cl)cc2Cl)cc1C(=O)O,7.83
15,COc1cccc(NC(=O)CCN2CCN(c3ccccc3F)CC2)c1,-12
16,CSc1cccc(N2CC(C(=O)N(Cc3nnc(-c4ccccc4Cl)o3)C3CC3)CC2=O)c1 (stereo not shown),-55.5
17,O=C(Nc1nccs1)c1cccc(S(=O)(=O)N2CCCC2)c1,-6.01
18,Cc1ccc(C(=O)N/C(=C\c2cccnc2)c2nc3ccccc3[nH]2)cc1,-19.7
19,COc1ccc2c(c1OC)C(=O)N(c1ccc(O)cc1)C2=O,13.4
20,CCOc1ccccc1CNC(=O)c1ccc(NC(=O)C2=CSCCO2)cc1,7.72
21,CCOc1ccccc1OCCCC(=O)NNC(=O)c1nn(C)c(=O)c2ccccc12,-20.3
22,Cl.Oc1ccccc1Nc1nc(NCC2CCCO2)c2ccccc2n1 (stereo not shown),-67.5
